PubChem BioAssay (NCI)
The panel holds about 83,000 compounds, 20% with a hit somewhere; the sample as a whole holds those more often.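 Method: cells in 96-well plates; compound added at one concentration; 48 h incubation; percent growth measured; values under 10 scored active.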 Active and inactive are the calls of the source.

Legend:
Assay in all cases: NCI-60 one-dose screen, 48 h (100 = growth as untreated, 0 = no growth, -100 = all killed)
Conditions in all cases: 10 µM unless noted
[1] = tested on: SR leukemia
[2] = tested on: RPMI-8226 leukemia
[3] = tested on: OVCAR-8 ovarian
[4] = tested on: OVCAR-5 ovarian
[5] = tested on: OVCAR-4 ovarian
[6] = tested on: SK-OV-3 ovarian
[7] = tested on: IGROV1 ovarian
[8] = tested on: OVCAR-3 ovarian
[9] = tested on: HS 578T breast
[10] = tested on: NCI/ADR-RES ovarian

Measured: growth

Cc1cc(C)nc(SC2=C(Nc3ccc(C)c(Cl)c3)C(=O)N(Cc3ccccc3)C2=O)n1
active: [2] 7.62% [30 µM]
inactive: [1] 25.4% [30 µM] | [3] 45.3% [30 µM] | [4] 103% [30 µM] | [5] 58.2% [30 µM] | [6] 99% [30 µM] | [7] 45.1% [30 µM] | [8] 69% [30 µM] | [9] 72.1% [30 µM] | [10] 62.8% [30 µM]

O=c1cc(CSc2nnc(-c3ccc(F)cc3)o2)c2ccc3ccccc3c2o1
inactive: [1] 94.1% | [2] 101% | [3] 96.4% | [4] 93% | [5] 108% | [6] 82.4% | [7] 101% | [8] 101% | [9] 95.5% | [10] 91.8%

C#CCOc1ccc2ncnc(Nc3cccc(CNC(=O)CCl)c3)c2c1
active: [7] -5.04% [8.25 µM]
inactive: [1] 25.1% [8.25 µM] | [2] 37.7% [8.25 µM] | [3] 38.8% [8.25 µM] | [4] 65.9% [8.25 µM] | [5] 27.2% [8.25 µM] | [6] 48.1% [8.25 µM] | [8] 29.3% [8.25 µM] | [9] 37.8% [8.25 µM] | [10] 90.3% [8.25 µM]

Cc1nc(Nc2ccc(F)c(Cl)c2)sc1C(=O)O
inactive: [3] 14% | [4] 51.2% | [5] 21.7% | [6] 17.4% | [7] 19.3% | [8] 23% | [9] 18.7% | [10] 13.4%
active: [1] 5.95% | [2] 5.09%

O=C1/C(=C/c2ccc(Cl)cc2)SC(=S)N1CCc1ccc(O)cc1
inactive: [1] 102% | [2] 90.6% | [3] 97.6% | [4] 104% | [5] 58.4% | [6] 90.9% | [7] 14.6% | [8] 98.2% | [9] 86.1% | [10] 98.5%

O=C(Nc1cccc2[nH]c(C(F)(F)F)nc12)c1ccc(-n2cnnn2)cc1
inactive: [1] 79.5% | [2] 48.7% | [3] 89.4% | [4] 123% | [5] 90.5% | [6] 104% | [7] 95.5% | [8] 76.2% | [9] 108% | [10] 107%

CCN(CC)c1ccc(/C=N\NC(=O)/C=C/C=C/c2ccc3c(c2)OCO3)c(O)c1
active: [8] 4.95%
inactive: [1] 17.6% | [2] 53.6% | [3] 32.9% | [4] 60.9% | [5] 15.3% | [6] 39.5% | [7] 38.2% | [9] 68.1% | [10] 17.6%

COc1cc2c(cc1-c1c(C)noc1C)ncc1nc(C3CCC(F)(F)CC3)n([C@H](C)COC(F)F)c12
inactive: [1] 22.7% | [2] 18.5% | [3] 44.3% | [4] 82.5% | [5] 48.1% | [6] 10.5% | [7] 40.6% | [8] 39.6% | [9] 13.9% | [10] 40.1%

CN1CCN(c2ccc3nc(-c4ccc(OCCCCN5CCN(CCCCN6C(=O)c7cccc8cccc(c78)C6=O)CC5)cc4)[nH]c3c2)CC1
inactive: [2] 26.3% | [3] 22.6% | [4] 116% | [5] 80.5% | [6] 89.3% | [7] 58.5% | [8] 76.1% | [9] 35.2% | [10] 69.6%
active: [1] -68.4%

Cc1[nH]c(-c2cc(N)ccc2Cl)c2c1C(=O)CCCC2
inactive: [1] 44.8% | [2] 12.7% | [3] 22.2% | [4] 49.3% | [5] 36.4% | [6] 11.7% | [7] 20.6% | [8] 30.4% | [10] 33%
active: [9] 7.36%

CC1C(/C=N/Nc2ccccc2)C(C#N)(C#N)C1(C#N)C#N (stereo not given)
inactive: [1] 46.6% | [2] 82% | [3] 85.6% | [4] 87.3% | [5] 76.1% | [6] 95.7% | [7] 56.3% | [8] 86.2% | [9] 87.2% | [10] 65.1%

CN(C)S(=O)(=O)c1cccc(-c2nc3sc4c(c3c(=O)[nH]2)CCCC4)c1
active: [1] -48.6% | [5] -56.4% | [6] 7.06% | [9] -4.53%
inactive: [2] 23.9% | [3] 13.4% | [4] 23.3% | [7] 32.1% | [8] 19.5% | [10] 29.5%

NCCNc1nc(Nc2ccc(-c3nc4ccccc4[nH]3)cc2)c2cn[nH]c2n1
inactive: [3] 43.9% | [4] 125% | [5] 88.4% | [6] 111% | [7] 97.6% | [8] 83.9% | [9] 41.8% | [10] 94.9%
active: [1] -3.8% | [2] -11.7%

Cc1ccccc1COc1ccc(-c2ccnn2-c2ccc(Cl)cc2)cc1
inactive: [1] 33.8% | [2] 77.6% | [3] 75.3% | [4] 91.7% | [5] 85.7% | [6] 63.7% | [7] 57.5% | [8] 26.6% | [9] 60.9% | [10] 38%

CCCOc1cc2ccccc2cc1C(=O)Nc1nc(N)c2c(ccc3nccc32)[nH]1
active: [1] -16.2% | [2] -40.5% | [3] -49% | [4] -67.7% | [5] -50.9% | [6] -77.2% | [7] -47% | [8] -60.5% | [9] -56.1% | [10] -8.57%

Cc1cc(N2CCOCC2)nc(NCc2cc(Nc3ccnc4cc(Cl)ccc34)ccc2F)n1
active: [1] -41.3% | [2] -40.4% | [3] -48.9% | [4] -17.2% | [5] 3.65% | [6] -40.8% | [7] -14.1% | [8] -94.2% | [9] -14.2% | [10] -56.9%

CC1=C/C(=C(\c2ccc(N(C)C)cc2)c2ccc([N+](C)(C)C)cc2)C=CC1=[N+](C)C
active: [2] 2.54%
inactive: [1] 60.8% | [3] 36.2% | [4] 115% | [5] 89.3% | [6] 94% | [7] 94.4% | [8] 86.6% | [9] 55% | [10] 100%

Oc1ccccc1-c1nnc(CNc2ccc(Cl)cc2)o1
inactive: [1] 10.4% | [2] 23.4% | [3] 18.6% | [4] 64% | [5] 34.2% | [6] 19.5% | [7] 25.9% | [8] 26.1% | [9] 57.6% | [10] 13.4%

COc1ccc(CN2c3ccccc3Sc3ccccc32)c(C(F)(F)F)c1
active: [8] 5.59%
inactive: [1] 12.1% | [2] 28.8% | [3] 31.1% | [4] 65.5% | [5] 44.2% | [6] 17.8% | [7] 43.4% | [9] 22.8% | [10] 22.7%

Cc1ccc2c(C(C[N+](=O)[O-])c3ccccc3)c(-c3ccccc3)[nH]c2c1 (stereo not given)
active: [8] 3.85% [9.5 µM] | [9] 1.97% [9.5 µM]
inactive: [1] 25.4% [9.5 µM] | [2] 24.4% [9.5 µM] | [3] 29.6% [9.5 µM] | [4] 52.2% [9.5 µM] | [5] 59.8% [9.5 µM] | [6] 19.3% [9.5 µM] | [7] 27.4% [9.5 µM] | [10] 10.9% [9.5 µM]

CC(=O)Nc1ccc(S(=O)(=O)Nc2cccc(-c3nc(-c4ccc(NC(=O)c5cccnc5)cc4Cl)no3)c2)cc1
inactive: [1] 19% | [2] 43.8% | [3] 38.8% | [4] 84.7% | [5] 53% | [6] 20.9% | [7] 54.7% | [8] 20.7% | [9] 24.5% | [10] 94.7%

NC1=C(Cl)C(=O)c2ccc(S(N)(=O)=O)cc2C1=O
active: [1] 2.63% | [2] -0.705% | [3] -53.9% | [4] -87.7% | [5] -100% | [6] -45.3% | [7] -85.5% | [8] -95.5% | [9] -21% | [10] -30.7%

COc1cc(/C=C/c2cc(/C=C/c3ccc(O)c(OC)c3)n(-c3c(Cl)cccc3Cl)c(=O)n2)ccc1O
inactive: [4] 57.6% | [5] 56.3% | [6] 47.7% | [7] 33.5% | [8] 10.7% | [9] 36.3% | [10] 55.2%
active: [1] 4.12% | [2] 0.562% | [3] 7.53%

N#Cc1cnn(-c2nc3c(Cl)cccc3s2)c1N
active: [5] -4.16%
inactive: [1] 89.9% | [2] 95.7% | [3] 80.8% | [4] 108% | [6] 78.1% | [7] 84% | [8] 98.1% | [9] 84.2% | [10] 82%

CCNC(=O)Oc1ccc(/C(=C(\C)c2ccc(Cl)cc2)c2ccc(OCCN3CCCCC3)cc2)cc1
inactive: [3] 70.4% | [4] 74.9% | [5] 43.7% | [6] 63.2% | [7] 56.8% | [8] 60.8% | [9] 55.9% | [10] 64.9%
active: [1] -20.8% | [2] -4.11%

CCN1CCN(c2nc(NCCCNc3ccnc4cc(Cl)ccc34)c3ccccc3n2)CC1
inactive: [3] 16.6% | [4] 55.1% | [5] 48% | [6] 60% | [7] 59.3% | [8] 54% | [9] 78.8% | [10] 92.6%
active: [1] -33.3% | [2] -10%
